In one assay the target is Albumin (Bos taurus) (UniProt P02769). Description: compounds binding labelled BSA control protein – biochemical, small-molecule microarray, Alexa647 label, 635/667 nm fluorescence, artefact control for SMM control protein annotation, profiling panel (AID 1118).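 Note: score merges 667 nm emission intensity and signal-to-noise per printed compound spot.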 The settings on record: BSA-A647 binding, fluorescence 635 nm, higher = more signal.
Assay [1] in a line: probe aXIP binding to arrayed compounds – biochemical, NeuroSMM set, 635/667 nm fluorescence, primary screen (AID 1119).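 Note: probe is the protein aXip251-270 applied at 1 µg/mL to compound-printed slides; binding of probe to printed compounds measured as 667 nm fluorescence plus signal to noise.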 The settings on record: small-molecule microarray, higher = more signal, called active from +8 up or from −8 down.
The nature of assay [2]: probe aNOTCH3 binding on compound microarray – biochemical, small-molecule microarray, 635/667 nm fluorescence, primary screen (AID 1120).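 Note: probe is a biotin-tagged antibody raised against NOTCH3 rather than NOTCH3 protein; score merges spot fluorescence near 667 nm with spot signal to noise.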 Conditions: higher = more signal.
Assay [3] is described as follows: probe aNOTCH2 binding on compound microarray – biochemical, small-molecule microarray, 635/667 nm fluorescence, primary screen (AID 1121).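 Note: score merges feature fluorescence read at 667 nm with its signal to noise.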 Conditions: higher = more signal.
The target in assay [4] is Carbonic anhydrase 2 (Homo sapiens) (UniProt P00918). Description: compounds binding carbonic anhydrase 2 – biochemical, small-molecule microarray, Alexa647-labelled CAII, profiling panel (AID 1122). The settings on record: CAII-A647 binding fluorescence, higher = more signal.
A short description of assay [5]: COS7 lysate on small-molecule microarray, probe aHis, 635 nm (AID 1123).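 Note: z-score combines 667nm fluorescence intensity with signal-to-noise per printed compound spot.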 Conditions: COS7 cell lysate, fluorescence, higher = more signal.
A short description of assay [6]: probe aLAP1 signal on lysate-treated microarray – cell lysate, small-molecule microarray, COS7 lysate, primary screen (AID 1124).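 Note: lysate comes from COS7 cells expressing LAP1 and is applied at 0.3 µg/mL; score merges spot fluorescence near 667 nm with signal-to-noise over triplicate slides.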 Conditions: probe aLAP1, fluorescence, higher = more signal.
The next assay deals with Sam68 (KHDRBS1). Description: compounds binding KHDRBS1 protein – biochemical, small-molecule microarray, 635 nm fluorescence, primary screen (AID 1125).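 Note: score merges 667 nm channel intensity with signal to noise over triplicate slides.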 Conditions: higher = more signal.
In assay [7] the test system is Chordin-like protein 2 (CHRDL2). Kind of assay: compounds binding chordin-like 2 – biochemical, small-molecule microarray, 635 nm fluorescence, primary screen (AID 1126).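 Note: printed compound slides probed with Chrdl2 protein at 4 µg/mL for 1 h at 4 C; score merges 667 nm emission intensity with signal to noise over three replicate slides.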 Conditions: fluorescence 635 nm, higher = more signal.
The target of assay [8] is Concanavalin-A (Canavalia ensiformis) (UniProt P02866). Kind of assay: compounds binding concanavalin A lectin – biochemical, small-molecule microarray, Alexa647 label, 635 nm, artefact control for SMM control protein annotation, primary screen (AID 1127).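 Note: z combines 667 nm emission intensity with signal-to-noise across three replicate slides.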 The settings on record: ConA-A647 binding fluorescence, higher = more signal.
Sequence of Concanavalin-A (Canavalia ensiformis) (P02866 whole entry, looked up): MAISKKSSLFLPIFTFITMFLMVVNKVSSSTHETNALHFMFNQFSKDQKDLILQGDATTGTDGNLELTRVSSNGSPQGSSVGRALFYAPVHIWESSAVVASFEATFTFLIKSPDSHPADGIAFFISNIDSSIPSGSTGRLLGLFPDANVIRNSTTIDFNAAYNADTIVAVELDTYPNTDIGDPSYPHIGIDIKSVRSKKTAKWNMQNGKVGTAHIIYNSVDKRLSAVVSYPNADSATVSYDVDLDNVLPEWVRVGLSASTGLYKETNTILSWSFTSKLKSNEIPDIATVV
The nature of assay [9]: compounds binding Alexa647 anti-His antibody – biochemical, small-molecule microarray, 635 nm fluorescence, artefact control for SMM control protein annotation, primary screen (AID 1128).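 Note: score merges feature fluorescence with signal-to-noise for each printed compound spot.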 Conditions: higher = more signal.
Assay [10] has as its system Human papillomavirus type 1a E7 protein (residues 1-88). Description: HPV1a E7 small-molecule binders, primary screen, biochemical, small-molecule microarray, residues 1-88, 635 nm (AID 1129). Conditions: small-molecule microarray binding, fluorescence 635 nm; higher = more signal.
Assay [11] deals with Focal adhesion kinase 1 (Homo sapiens) (UniProt Q05397). Description: PTK2 protein binding on printed compound slides – biochemical, small-molecule microarray, 635/667 nm fluorescence, BSA, DTT, primary screen (AID 1130).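 Note: composite of spot emission at 667 nm and signal to noise over triplicate slides.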 The settings on record: 635 nm fluorescence, higher = more signal.
Sequence of Focal adhesion kinase 1 (Homo sapiens) (Q05397 whole entry, looked up): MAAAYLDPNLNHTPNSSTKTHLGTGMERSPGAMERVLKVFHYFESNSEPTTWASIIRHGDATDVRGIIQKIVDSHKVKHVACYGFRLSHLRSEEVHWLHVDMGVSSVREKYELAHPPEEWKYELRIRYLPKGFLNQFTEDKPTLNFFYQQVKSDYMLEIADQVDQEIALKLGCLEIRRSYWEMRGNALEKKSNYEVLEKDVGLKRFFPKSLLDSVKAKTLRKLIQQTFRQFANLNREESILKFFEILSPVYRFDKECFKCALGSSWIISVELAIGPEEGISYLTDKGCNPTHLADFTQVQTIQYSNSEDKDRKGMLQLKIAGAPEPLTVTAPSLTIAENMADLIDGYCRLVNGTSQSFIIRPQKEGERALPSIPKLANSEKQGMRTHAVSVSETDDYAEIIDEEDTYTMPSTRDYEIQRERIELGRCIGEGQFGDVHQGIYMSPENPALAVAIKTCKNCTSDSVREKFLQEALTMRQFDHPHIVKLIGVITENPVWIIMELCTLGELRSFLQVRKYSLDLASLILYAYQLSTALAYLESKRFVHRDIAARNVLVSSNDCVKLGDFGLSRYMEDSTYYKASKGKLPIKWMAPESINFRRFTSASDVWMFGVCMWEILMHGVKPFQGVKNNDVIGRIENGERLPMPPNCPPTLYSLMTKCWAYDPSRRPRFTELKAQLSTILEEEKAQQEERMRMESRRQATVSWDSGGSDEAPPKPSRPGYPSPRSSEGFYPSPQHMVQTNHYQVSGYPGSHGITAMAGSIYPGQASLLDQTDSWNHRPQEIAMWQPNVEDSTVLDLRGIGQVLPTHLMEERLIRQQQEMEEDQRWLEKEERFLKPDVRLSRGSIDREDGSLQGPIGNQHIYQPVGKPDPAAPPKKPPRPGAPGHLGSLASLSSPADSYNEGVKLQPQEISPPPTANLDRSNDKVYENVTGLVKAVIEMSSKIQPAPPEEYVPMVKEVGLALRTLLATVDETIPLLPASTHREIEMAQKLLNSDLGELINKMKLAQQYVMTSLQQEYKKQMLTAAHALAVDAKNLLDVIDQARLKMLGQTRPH
The test system of assay [12] is Fibrinogen (Alexa647-labelled). Kind of assay: Alexa647-fibrinogen binding to printed small molecules – biochemical, small-molecule microarray, 635/667 nm fluorescence, artefact control for SMM control-protein annotation, profiling panel (AID 1131).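 Note: z-score merges 667 nm fluorescence with per-spot signal-to-noise over triplicate slides.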 Conditions: fibrinogen-A647 binding fluorescence, higher = more signal.
Assay [13] addresses Follistatin (Homo sapiens) (UniProt P19883). Kind of assay: FST protein binding to printed compounds – biochemical, small-molecule microarray, 635/667 nm fluorescence, primary screen (AID 1132). Conditions: 635 nm fluorescence, higher = more signal.
Assay [14] has as its target Fibroblast growth factor 2 (Homo sapiens) (UniProt P09038). Kind of assay: basic fibroblast growth factor binding to printed compounds – biochemical, small-molecule microarray, 635/667 nm fluorescence, primary screen (AID 1133). Conditions: FGF2, fluorescence 635/667, higher = more signal.
Assay [15] can be described thus: JC-1 mitochondrial potential readout, lung cancer cells – cell-based, A549, JC-1 fluorescence, basal, 24 h, 100 nL, profiling panel (AID 1138).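 Note: A549 lung adenocarcinoma cells under basal conditions with no added stimulus; test concentration not given here.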 The settings on record: higher = more signal.
The test system of another assay is Lefty1. Description: Lefty1 protein binding to printed compounds – biochemical, small-molecule microarray, 635/667 nm fluorescence, primary screen (AID 1139). The settings on record: fluorescence 635/667, higher = more signal.
For assay [16], the system named is wheat germ agglutinin (Triticum aestivum), Alexa647-labelled. Kind of assay: Alexa647-WGA lectin binding to printed small molecules – biochemical, small-molecule microarray, 635/667 nm fluorescence, artefact control for SMM control-protein annotation, profiling panel (AID 1140).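 Note: score merges 667 nm feature emission with signal to noise over triplicate slides.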 Conditions: WGA-A647 binding, 635 nm fluorescence, higher = more signal.
Assay [17] concerns the target Luciferin 4-monooxygenase (Photinus pyralis) (UniProt P08659). Kind of assay: inhibition of purified Photinus pyralis luciferase – biochemical, luminescence, purified enzyme, 2006 set, primary screen (AID 1141).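 Note: cell-free assay with purified firefly luciferase at 100 ng per well in PBS; test concentration not given here.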 The settings on record: purified firefly luciferase, SteadyGlo luminescence, 30 min; higher = more signal, called active from +8 up or from −8 down.

SMILES strings stand for the structures. Active and inactive are the calls of the source.

Sequence of Luciferin 4-monooxygenase (Photinus pyralis) (P08659 whole entry, looked up): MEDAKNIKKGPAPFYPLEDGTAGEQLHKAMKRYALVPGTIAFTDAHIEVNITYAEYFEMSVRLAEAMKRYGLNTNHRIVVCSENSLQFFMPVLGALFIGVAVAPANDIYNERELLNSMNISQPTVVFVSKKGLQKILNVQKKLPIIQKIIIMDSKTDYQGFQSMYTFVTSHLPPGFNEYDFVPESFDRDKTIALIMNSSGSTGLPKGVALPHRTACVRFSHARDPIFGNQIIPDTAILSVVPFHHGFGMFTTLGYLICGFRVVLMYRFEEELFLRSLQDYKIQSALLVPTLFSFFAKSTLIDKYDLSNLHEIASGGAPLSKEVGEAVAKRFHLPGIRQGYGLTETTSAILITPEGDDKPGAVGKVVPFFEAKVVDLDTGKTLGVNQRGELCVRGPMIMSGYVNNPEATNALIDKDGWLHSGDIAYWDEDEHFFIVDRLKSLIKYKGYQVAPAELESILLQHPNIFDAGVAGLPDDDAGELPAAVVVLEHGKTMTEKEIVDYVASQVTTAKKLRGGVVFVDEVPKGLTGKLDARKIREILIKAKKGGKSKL
Sequence of Fibroblast growth factor 2 (Homo sapiens) (P09038 whole entry, looked up): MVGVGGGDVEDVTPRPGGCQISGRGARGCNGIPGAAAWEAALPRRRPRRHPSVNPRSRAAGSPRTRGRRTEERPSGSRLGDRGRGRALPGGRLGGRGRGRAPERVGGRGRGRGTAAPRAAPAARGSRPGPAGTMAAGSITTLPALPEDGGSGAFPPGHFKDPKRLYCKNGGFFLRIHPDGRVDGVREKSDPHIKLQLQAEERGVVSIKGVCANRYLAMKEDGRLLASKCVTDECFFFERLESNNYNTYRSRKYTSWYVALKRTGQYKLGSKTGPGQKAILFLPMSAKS
Sequence of Albumin (Bos taurus) (P02769 whole entry, looked up): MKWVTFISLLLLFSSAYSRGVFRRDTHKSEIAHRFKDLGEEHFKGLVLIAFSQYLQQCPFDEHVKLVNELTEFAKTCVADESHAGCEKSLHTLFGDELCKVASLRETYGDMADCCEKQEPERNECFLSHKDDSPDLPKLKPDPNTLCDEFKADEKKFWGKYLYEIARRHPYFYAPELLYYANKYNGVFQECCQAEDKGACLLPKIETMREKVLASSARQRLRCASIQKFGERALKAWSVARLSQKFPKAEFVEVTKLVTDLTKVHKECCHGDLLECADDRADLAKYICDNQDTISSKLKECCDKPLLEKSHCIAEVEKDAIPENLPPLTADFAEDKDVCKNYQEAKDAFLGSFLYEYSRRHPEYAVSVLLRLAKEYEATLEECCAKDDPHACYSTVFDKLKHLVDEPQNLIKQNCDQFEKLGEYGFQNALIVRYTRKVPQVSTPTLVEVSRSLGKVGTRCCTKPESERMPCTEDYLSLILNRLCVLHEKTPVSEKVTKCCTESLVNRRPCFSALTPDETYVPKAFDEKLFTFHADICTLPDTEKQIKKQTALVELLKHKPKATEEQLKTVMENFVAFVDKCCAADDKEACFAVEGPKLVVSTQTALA
Sequence of Follistatin (Homo sapiens) (P19883 whole entry, looked up): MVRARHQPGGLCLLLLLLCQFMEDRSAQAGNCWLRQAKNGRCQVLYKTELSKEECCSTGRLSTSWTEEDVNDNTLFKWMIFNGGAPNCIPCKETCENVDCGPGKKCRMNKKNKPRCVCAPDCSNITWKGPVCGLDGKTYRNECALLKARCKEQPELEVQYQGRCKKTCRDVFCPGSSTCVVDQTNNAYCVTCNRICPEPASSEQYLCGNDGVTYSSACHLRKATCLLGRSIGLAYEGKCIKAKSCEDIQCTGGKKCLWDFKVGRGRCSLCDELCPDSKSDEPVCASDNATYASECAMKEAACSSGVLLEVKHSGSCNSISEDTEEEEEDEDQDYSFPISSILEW

In the case of `COCCOC(=O)N1C(=O)[C@@]2(c3cc(C#CCNC(N)=O)ccc31)[C@H](c1ccc(O)cc1)N1[C@H](c3ccccc3)[C@H](c3ccccc3)OC(=O)[C@H]1[C@@H]2C(N)=O`, the composite z-score with Albumin (Bos taurus) is -0.864; in [2] it was -0.443; in assay [3], -0.198; in assay [4], -0.394; in [5] it was -0.157; in assay [6], -0.38. The composite z-score in the assay with Sam68 (KHDRBS1) is -0.344; in [7] it was -1.52; in assay [8], -1.03; in assay [9], -0.685; in assay [10] it was -0.703; in [11], -0.529. The composite z-score in assay [12] is -1.39; in assay [13], -1.91; in [14], -0.93; in the assay on Lefty1, -1.72; in assay [16] it was -1.18. Besides, the composite Z-score in assay [1] is -1.03 (inactive). The z-score in assay [15] was 0.902; in assay [17], -1.03 (inactive).

Turning to `[N-]=[N+]=Nc1ccccc1C[C@]1(C(=O)O)N=C(c2ccc(OCCCO)cc2)O[C@H]1c1ccccc1N=[N+]=[N-]`, the composite z-score with Albumin (Bos taurus) turned out to be 0.893; in assay [2], 0.293; in assay [3], 0.166; in assay [4], 0.57; in assay [5], 2.84; in assay [6], 0.871. Besides, the composite z-score with Sam68 (KHDRBS1) amounted to 1.32; in assay [7], 0.135; in assay [8], 1.13; in assay [9] it was 1.45; in assay [10], 1.21; in [11], 0.507. For the same molecule, the composite z-score is 0.986 in assay [12]; 0.945 in assay [13]; 0.0923 in [14]; -0.676 in the assay with Lefty1; 1.25 in assay [16]. Also, the composite Z-score in assay [1] is 0.644 (inactive). Moreover, the z-score in assay [15] was 0.64; in assay [17] it was -5.36 (inactive).

With `CCOC(=O)C[C@H]1[C@H](OC(=O)c2ccc(C(=O)c3ccccc3)cc2)[C@@H](NC(=O)CC(C)C)c2cc(OCCCO)ccc2N1C(=O)Cc1ccc(OC)cc1`, the composite z-score with Albumin (Bos taurus) was 0.793; in assay [2], -0.0377; in [3] it was 0.075; in assay [4], 0.139; in assay [5] it was 1.26; in assay [6] it was 0.563. Moreover, the composite z-score was 0.698 in the assay with Sam68 (KHDRBS1); -0.612 in [7]; 0.142 in assay [8]; 0.201 in [9]; 0.766 in assay [10]; 0.721 in assay [11]. The composite z-score in assay [12] is 0.286; in assay [13] it was 0.264; in [14] it was 0.194; in the assay with Lefty1, -0.215; in assay [16] it was 0.675. In addition, the composite Z-score in assay [1] is -0.0147 (inactive). The z-score is 0.911 in [15] and -0.563 (inactive) in [17].

As to `COCCCNC(=O)[C@@]1(Sc2ccc(C)cc2)CC(=O)N(C(C)C)[C@@H]1c1ccc(CO)cc1I`, the composite z-score with Albumin (Bos taurus) was -0.622; in assay [2] it was 0.0062; in [3], -0.164; in [4], 0.763; in assay [5], 1.4; in assay [6] it was 0.427. Besides, the composite z-score in the assay with Sam68 (KHDRBS1) is 0.462; in assay [7], -0.825; in [8] it was 0.413; in [9], -0.578; in assay [10], 0.569; in assay [11], -0.0285. The composite z-score in assay [12] is -0.491; in assay [13], -0.035; in assay [14], -0.335; in the assay on Lefty1 it was -0.21; in assay [16] it was 0.271. Further, in [1], the composite Z-score was 0.525 (inactive). Further, the z-score in assay [15] is -0.0858; in assay [17] it was 0.805 (inactive).

As to `C=C[C@@H](C)[C@@H](OC(=O)Nc1ccc(SC)cc1)c1ccc(OCCO)cc1`, the composite z-score with Albumin (Bos taurus) is 0.743; in assay [2] it was 0.221; in assay [3], -0.0814; in [4], 0.715; in [5], 1.07; in [6] it was 0.248. In addition, the composite z-score is 0.87 in the assay on Sam68 (KHDRBS1); -0.506 in assay [7]; 1.1 in assay [8]; 1.51 in assay [9]; 1.21 in assay [10]; 0.462 in [11]. The composite z-score in assay [12] came out at 0.719; in [13], 0.0078; in [14], 0.0877; with Lefty1, 0.191; in assay [16], 1.04. In addition, the composite Z-score in assay [1] was 0.939 (inactive). In addition, the z-score in [15] was -1.64; in [17], -4.2 (inactive).

As for `CO[C@H]1O[C@H](CO)[C@@H](OC(=O)c2ccc(Br)cc2)[C@@H]2OC(=O)[C@H](Cc3ccccc3)C/C=C/C[C@@H](Cc3ccccc3)C(=O)O[C@@H]12`, the composite z-score with Albumin (Bos taurus) was 0.776; in assay [2], 0.0971; in assay [3], -0.15; in assay [4] it was 0.704; in [5], 0.186; in assay [6] it was 1.07. Further, the composite z-score was -0.148 with Sam68 (KHDRBS1); 0.136 in assay [7]; 0.599 in [8]; 0.478 in assay [9]; 0.817 in [10]; 0.703 in [11]. For the same molecule, the composite z-score in assay [12] is 0.135; in assay [13] it was 0.84; in assay [14], 1.37; in the assay with Lefty1, 0.416; in assay [16], -0.0716. The composite Z-score in assay [1] is 0.726 (inactive). Also, the z-score is 0.0305 in [15] and 0.659 (inactive) in assay [17].

The record behind these values is PubChem BioAssay.
